# Data published in PubChem BioAssay AID1159580 (chemical genetic matrix, 2015).
# Values joined by “and” are separate entries in the source; they are usually repeats but may differ in a detail not shown here. Identical values can stand only once. Out of some 5,500 compounds screened, about 2,000 (36%) were called active. Inconclusive results (about 18%) are left out. The list shows a part of the results. Values without a mark were called inactive. Cut-off read from the data, not from the text of the source: active = normalized growth mostly below about 0.91 (no sharp cut-off); inconclusive = no clear call, values can overlap the other calls; inactive = mostly above about 0.92.
# Experiment: chemical genetic growth profiling, strain panel (AID 1159580);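 note: tested at 20 µM; growth read once vehicle control cultures reached saturation at 30 °C; 1 = growth at the plate median or of vehicle wells; lower values mean less growth of the strain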
# Settings: S. cerevisiae deletion strains, growth OD
structure (smiles),measurement,setting,value
CC1(C)C(=O)C=C[C@@]2(C)C1=C(O)C(=O)[C@]1(C)C2CC[C@@]2(C)[C@H](c3ccoc3)C[C@H]3O[C@]321 (stereo not given in full),normalized growth,"locus YAL021C, strain ccr4, active compounds read low",0.995
same,normalized growth,"locus YAL026C, strain drs2, active compounds read low",0.893 (active)
same,normalized growth,"locus YAL030W, strain snc1, active compounds read low",0.96
same,normalized growth,"locus YBL061C, strain skt5, active compounds read low",0.884 (active)
same,normalized growth,"locus YBR009C, strain hhf1, active compounds read low",0.672 (active)
same,normalized growth,"locus YBR021W, strain FUR4, active compounds read low",0.996
same,normalized growth,"locus YBR023C, strain chs3, active compounds read low",0.908 (active)
same,normalized growth,"locus YBR171W, strain sec66, active compounds read low",0.916
same,normalized growth,"locus YBR229C, strain ROT2, active compounds read low",0.923
same,normalized growth,"locus YBR231C, strain swc5, active compounds read low",0.901 (active)
same,normalized growth,"locus YBR279W, strain paf1, active compounds read low",0.908 (active)
same,normalized growth,"locus YCL011C, strain gbp2, active compounds read low",0.827 (active)
same,normalized growth,"locus YCL016C, strain dcc1, active compounds read low",0.901 (active)
same,normalized growth,"locus YCL029C, strain bik1, active compounds read low",0.879 (active)
same,normalized growth,"locus YCL061C, strain MRC1, active compounds read low",0.897 (active)
same,normalized growth,"locus YCL069W, strain vba3, active compounds read low",0.959
same,normalized growth,"locus YCR088W, strain abp1, active compounds read low",0.962
same,normalized growth,"locus YDL005C, strain med2, active compounds read low",0.957
same,normalized growth,"locus YDL035C, strain GPR1, active compounds read low",0.641 (active)
same,normalized growth,"locus YDL040C, strain nat1, active compounds read low",0.957
same,normalized growth,"locus YDL074C, strain BRE1, active compounds read low",0.377 (active)
same,normalized growth,"locus YDL101C, strain DUN1, active compounds read low",0.786 (active)
same,normalized growth,"locus YDL134C, strain PPH21, active compounds read low",0.608 (active)
same,normalized growth,"locus YDL185W, strain tfp1, active compounds read low",0.955
same,normalized growth,"locus YDL192W, strain arf1, active compounds read low",0.743 (active)
same,normalized growth,"locus YDR001C, strain nth1, active compounds read low",0.967
same,normalized growth,"locus YDR069C, strain doa4, active compounds read low",0.99
same,normalized growth,"locus YDR101C, strain arx1, active compounds read low",0.843 (active)
same,normalized growth,"locus YDR137W, strain rgp1, active compounds read low",0.602 (active)
same,normalized growth,"locus YDR159W, strain sac3, active compounds read low",0.549 (active)
same,normalized growth,"locus YDR162C, strain NBP2, active compounds read low",0.226 (active)
same,normalized growth,"locus YDR195W, strain ref2",0.785 (active)
same,normalized growth,"locus YDR297W, strain sur2, active compounds read low",0.869 (active)
same,normalized growth,"locus YDR318W, strain mcm21, active compounds read low",0.762 (active)
same,normalized growth,"locus YDR334W, strain swr1, active compounds read low",0.965
same,normalized growth,"locus YDR335W, strain msn5, active compounds read low",0.969
same,normalized growth,"locus YDR388W, active compounds read low",0.982
same,normalized growth,"locus YDR392W, strain spt3, active compounds read low",0.219 (active)
same,normalized growth,"locus YDR502C, strain sam2, active compounds read low",0.833 (active)
same,normalized growth,"locus YEL003W, strain gim4, active compounds read low",0.851 (active)
same,normalized growth,"locus YEL037C, strain rad23, active compounds read low",0.966
same,normalized growth,"locus YEL061C, strain CIN8 (second series), active compounds read low",0.95
same,normalized growth,"locus YER015W, strain faa2, active compounds read low",0.902 (active)
same,normalized growth,"locus YER016W, strain bim1, active compounds read low",0.934
same,normalized growth,"locus YER110C, active compounds read low",0.978
same,normalized growth,"locus YER111C, strain swi4, active compounds read low",0.925
same,normalized growth,"locus YER155C, strain BEM2 (second series), active compounds read low",0.814 (active)
same,normalized growth,"locus YER155C, strain BEM2, active compounds read low",0.57 (active)
same,normalized growth,"locus YER167W, strain BCK2, active compounds read low",0.768 (active)
same,normalized growth,"locus YFR010W, strain ubp6, active compounds read low",0.95
same,normalized growth,"locus YGL078C, strain dbp3, active compounds read low",0.934
same,normalized growth,"locus YGL086W, strain mad1, active compounds read low",0.767 (active)
same,normalized growth,"locus YGL167C, strain pmr1, active compounds read low",0.954
same,normalized growth,"locus YGL173C, strain kem1, active compounds read low",0.872 (active)
same,normalized growth,"locus YGL227W, strain vid30, active compounds read low",0.949
same,normalized growth,"locus YGL240W, strain doc1, active compounds read low",0.916
same,normalized growth,"locus YGL248W, strain PDE1, active compounds read low",0.766 (active)
same,normalized growth,"locus YGL253W, strain hxk2, active compounds read low",0.871 (active)
same,normalized growth,"locus YGR078C, strain PAC10, active compounds read low",0.513 (active)
same,normalized growth,"locus YGR135W, strain pre9, active compounds read low",0.854 (active)
same,normalized growth,"locus YGR252W, strain gcn5, active compounds read low",0.734 (active)
same,normalized growth,"locus YHR013C, strain ard1, active compounds read low",0.842 (active)
same,normalized growth,"locus YHR027C, strain rpn1, active compounds read low",0.917 (active)
same,normalized growth,"locus YHR030C, strain SLT2, active compounds read low",0.697 (active) and 0.536 (active)
same,normalized growth,"locus YHR079C, strain IRE1 (second series), active compounds read low",0.972
same,normalized growth,"locus YHR079C, strain IRE1, active compounds read low",0.821 (active)
same,normalized growth,"locus YHR094C, strain hxt1, active compounds read low",0.975
same,normalized growth,"locus YHR129C, strain ARP1, active compounds read low",0.613 (active)
same,normalized growth,"locus YHR142W, strain chs7, active compounds read low",0.8 (active)
same,normalized growth,"locus YHR200W, strain rpn10, active compounds read low",0.951
same,normalized growth,"locus YIL066C, strain RNR3, active compounds read low",0.381 (active)
same,normalized growth,"locus YIL073C, strain SPO22, active compounds read low",0.868
same,normalized growth,"locus YIL125W, strain kgd1, active compounds read low",0.928 (active)
same,normalized growth,"locus YIR030C, strain dcg1, active compounds read low",0.907 (active)
same,normalized growth,"locus YJL092W, strain hpr5, active compounds read low",0.961
same,normalized growth,"locus YJL095W, strain BCK1 (second series), active compounds read low",0.777 (active)
same,normalized growth,"locus YJL095W, strain BCK1, active compounds read low",0.363 (active) and 0.62 (active)
same,normalized growth,"locus YJL115W, strain asf1, active compounds read low",0.969
same,normalized growth,"locus YJL129C, strain trk1, active compounds read low",0.776 (active)
same,normalized growth,"locus YJL134W, strain LCB3, active compounds read low",0.966
same,normalized growth,"locus YJL154C, strain vps35, active compounds read low",0.977
same,normalized growth,"locus YJL164C, strain tpk1, active compounds read low",0.838 (active)
same,normalized growth,"locus YJL166W, strain qcr8, active compounds read low",0.748 (active)
same,normalized growth,"locus YJL168C, strain set2, active compounds read low",0.985
same,normalized growth,"locus YJL187C, strain SWE1 (second series), active compounds read low",0.808 (active)
